According to PubChem BioAssay AID1903 (Southern Research Specialized Biocontainment Screening …, 2009):
Among all 310,000 compounds or so, about 1,200 (0.39%) were called active. No rule for the calls is given here. Not all results are given here. Measured potencies and affinities stand elsewhere.

These molecules were tested against Large T antigen (Simian virus 40) (UniProt P03070) (assay: TAg ATPase/helicase activity blockers – biochemical (AID 1903)). Conditions: SV40 large T antigen ATPase/helicase inhibition assay; at 20 µM; hits give high values.
Chain of Large T antigen (Simian virus 40) (P03070 whole entry, looked up): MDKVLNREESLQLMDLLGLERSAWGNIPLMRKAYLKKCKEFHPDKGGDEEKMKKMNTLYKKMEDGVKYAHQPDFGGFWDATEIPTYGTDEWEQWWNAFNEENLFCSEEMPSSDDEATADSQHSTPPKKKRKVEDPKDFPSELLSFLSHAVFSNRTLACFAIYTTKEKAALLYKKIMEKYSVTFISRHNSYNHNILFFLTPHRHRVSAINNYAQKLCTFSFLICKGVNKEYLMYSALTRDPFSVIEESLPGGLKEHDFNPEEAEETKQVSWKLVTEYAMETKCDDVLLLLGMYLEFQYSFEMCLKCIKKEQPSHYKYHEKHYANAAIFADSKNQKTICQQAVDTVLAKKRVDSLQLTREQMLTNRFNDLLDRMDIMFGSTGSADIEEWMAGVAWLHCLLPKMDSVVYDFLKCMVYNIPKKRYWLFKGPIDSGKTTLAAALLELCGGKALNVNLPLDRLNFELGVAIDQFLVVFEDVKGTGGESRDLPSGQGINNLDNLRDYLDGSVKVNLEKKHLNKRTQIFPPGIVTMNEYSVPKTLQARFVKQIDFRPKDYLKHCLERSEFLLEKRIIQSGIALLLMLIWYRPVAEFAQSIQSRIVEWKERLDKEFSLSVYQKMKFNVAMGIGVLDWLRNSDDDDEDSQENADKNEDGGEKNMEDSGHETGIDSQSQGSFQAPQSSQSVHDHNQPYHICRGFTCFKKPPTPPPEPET

inhibition, inactive:
Cc1cccc(N/N=C(\C#N)S(=O)(=O)C(C)(C)C)c1 8.77%
O=C(O)CCCNC(=O)Cc1ccccc1 2.55%
O=C(Cc1cccs1)NNC(=O)c1ccc(F)cc1 8.96%
Cc1cc(Nc2ccccc2Cl)c2ccccc2n1 8.12%
COc1cccc(CNc2ccc(C(=O)O)cc2)c1OCc1ccccc1 7.38%
C=CCOc1c(CNc2ccc(C(=O)O)cc2)cccc1OC 9.8%
C=CCOc1ccccc1CNc1ccc2c(c1)OCCO2 25.8%
C=CCOc1ccccc1CNc1cccc(F)c1 -2.23%
COc1cccc(CNc2ccc3[nH]c(=O)[nH]c3c2)c1OCc1ccccc1Cl 37%
C=CCOc1c(CNc2cccc(C(=O)O)c2)cccc1OC 9.77%
COc1ccc2nc(NC(=O)C3CCN(C(=O)c4ccco4)CC3)sc2c1 -5.44%
Cc1ccc(NC(=O)c2ccc(F)cc2)cc1S(=O)(=O)N1CCCCCC1 7.24%
COCCn1c(=O)[nH]c2cc(C(=O)Nc3ccc(OC)c(Cl)c3)ccc2c1=O 4.08%
O=C(O)c1ccccc1N/N=C/c1c(Sc2nnnn2-c2ccccc2)nc2ccccn2c1=O 13.1%
O=c1c(/C=N/Nc2ccccc2)c(Sc2nnnn2-c2ccccc2)nc2ccccn12 0.84%
O=C(COc1ccc([N+](=O)[O-])cc1)Nc1ccc2c(c1)nc1n2CCOC1 14.9%
Cc1ccc(C(=O)CN(Cc2ccccc2)C2=NCCS2)cc1 -1.42%
C=CCN1C(=O)/C(=N/n2cnnc2)c2ccccc21 25.4%
c1ccc2c(c1)C(=Nn1cnnc1)c1ccccc1-2 3.9%
O=C(c1ccco1)N1CCC(c2nc3c(nnn3Cc3ccc(F)cc3)c(=O)[nH]2)CC1 12.3%
Cc1ccc(NC(=O)COC(=O)CCC(=O)c2cccs2)cc1S(=O)(=O)N1CCOCC1 14.2%
CC12CC3CC(C)(C1)CC(C(O)CN1CCOCC1)(C3)C2 (stereo not given) 3.1%
N/C(=N\N=C\c1cccc(O)c1)c1nonc1N 18.6%
COc1cc(/C=N/N=C(\N)c2nonc2N)cc(OC)c1O 36.3%
N/C(=N\N=C\c1ccc(O)cc1)c1nonc1N 23.1%
COc1ccc(/C=N/N=C(\N)c2nonc2N)cc1OC 22.7%
CCOC(=O)c1c(NC(=S)N2CCN(C)CC2)sc(C)c1-c1ccccc1 9.17%
CCOC(=O)C1=C(O)C(=O)N(c2ccc(S(N)(=O)=O)cc2)C1c1ccc([N+](=O)[O-])cc1 (stereo not given) 5.61%
Cc1ccc(NC(=O)Cc2ccsc2)cc1Cl 8.34%
C=CCC(C#Cc1ccc(C)cc1)N(CC)CC (stereo not given) 2.04%
COCCNC(=O)CN(C(=O)CCC(=O)Nc1ccccn1)c1ccc(F)cc1 2.44%
N#Cc1ccccc1-c1ccccc1C(=O)N1CCCCC1 5.76%
COc1cc(C(=O)Nc2ccc(C(=O)O)cc2)ccc1OC(C)=O 17.2%
O=C(Nc1ccccc1O)c1ccc2c(c1)C(=O)N(N1C(=O)c3ccccc3C1=O)C2=O 5.64%
Cc1cccc(C(=O)Nc2ccc(NC(=O)c3ccccc3)cc2)c1 2.43%
O=C(Nc1ccc(O)cc1)c1ccc2c(c1)C(=O)N(Cc1ccccc1)C2=O 35.7%
COC(=O)c1ccc(NC(=O)c2ccc(OC(C)=O)c(OC)c2)cc1 4.68%
O=C(Nc1cccc(O)c1)c1ccc2c(c1)C(=O)N(Cc1ccco1)C2=O 8.23%
CCc1ccc(NC(=O)c2ccc3c(c2)C(=O)N(Cc2ccco2)C3=O)cc1 9.22%
Cc1cccc(C(=O)Nc2ccc(C(=O)Nc3ccc(O)cc3)cc2)c1 8.66%
CCCOC(=O)c1ccc(NC(=O)CSC2=Nc3ccccc3C3CC=NN23)cc1 (stereo not given) 7.1%
CCCCNC(=O)c1cc2c(C)cc(C)cc2[nH]1 4.47%
COc1ccc(S(=O)(=O)n2nc(-n3c(C)ccc3C)c3c(F)cccc32)cc1OC 2.54%
COc1ccc(S(=O)(=O)N2CCN(c3ccc(C)cc3C)CC2)cc1OC 7.1%
CCn1cc(C(=O)N2CCN(c3ccc(OC)cc3)CC2)c(=O)c2cc(S(=O)(=O)N3CCCCC3)ccc21 15.4%
CN1CCN(C(=O)C2CCCN(S(=O)(=O)c3ccccc3)C2)CC1 (stereo not given) 7.31%
CC1Cc2cc(/C=C3/SC(=S)N(C)C3=O)ccc2O1 (stereo not given) 0.875%
O=C(COc1ccc2c3c(c(=O)oc2c1)CCCC3)N1C[C@H]2C[C@@H](C1)c1cccc(=O)n1C2 3.64%
N#C/C(=C\c1cccnc1)C(=O)Nc1ccc(Cl)cc1 14.4%
CCN(CC)C1CC(=O)N(c2cccc(C)c2)C1=O (stereo not given) 0.27%
O=C1CC(N2CCSCC2)C(=O)N1c1cccc(Br)c1 (stereo not given) 10.7%
COC(C/C=C\[C@H](O)[C@@H](C)OCc1ccccc1)OC 2.9%
CC1(C)Cc2c(c(N3CCOCC3)nc3sc(-c4ccc(C(=O)O)o4)c(N)c23)CO1 21.9%
COC(=O)c1ccc(-c2sc3nc(N4CCOCC4)c4c(c3c2N)CC(C)(C)OC4)o1 -1.68%
COC(=O)c1ccccc1NS(=O)(=O)c1ccc(Cl)nc1 4.72%
N#CC1=C(N)OC2=C(C(=O)CCC2)C1c1cccs1 (stereo not given) 23%
O=C(NCC(c1cccnc1)N1CCN(c2ccccc2)CC1)C1CCCCC1 (stereo not given) 2.45%
O=C(NCC(c1cccnc1)N1CCN(c2ccc(F)cc2)CC1)C1CCCCC1 (stereo not given) 18.4%
CCN(c1ccccc1)c1nc2ccsc2c(=O)s1 3.95%
COc1ccc(S(=O)(=O)N2CC=C(C(=O)Nc3ccc(NC(C)=O)cc3)CC2)cc1 8.65%
COc1ccc(N(CC(=O)NCCC2=CCCCC2)S(C)(=O)=O)cc1 1.47%
NS(=O)(=O)c1ccc(NC(=O)COC(=O)COc2ccccc2)cc1 3.76%
CCCc1nnc(NC(=O)C(C)N2C(=O)C3C4C=CC(C4)C3C2=O)s1 (stereo not given) 4.05%
Cc1ccc(-c2nnnn2-c2ccc(C)cc2)cc1 -0.57%
Cc1ccc(-n2nnnc2C(Cl)c2nnnn2-c2ccc(C)cc2)cc1 7.23%
c1ccc(-c2nnnn2-c2ccccc2)cc1 12.4%
c1ccc(-n2nnnc2Cc2nnnn2-c2ccccc2)cc1 -7.53%
COc1cc(OC)cc(C(=O)N[C@H](C(=O)Nc2cccc(S(=O)(=O)N3CCCC3)c2)C(C)C)c1 11.5%
O=C(Nc1cccc(-c2cn3c(n2)SCC3)c1)c1ccc(Br)o1 7.7%
COc1ccccc1OCCC(=O)NCc1ccc2c(c1)OCO2 8.06%
Cc1[nH]c2ccccc2c1C(=O)COC(=O)c1cccc(S(=O)(=O)N2CCCCC2)c1 7.32%
CC(=O)Nc1ccc(N/C=C2/CCCC2=O)cc1 16.2%
Cc1ccc(N/C=C2\CCCCC2=O)c(C)c1 8.76%
Cc1ccccc1NC(=S)NCc1ccccc1 7.25%
CCOC(=O)c1cccc(Nc2nc(-c3cccnc3)nc3ccccc23)c1 6.16%
COc1ccc(CNC(=O)CSc2nnc(C)c(=O)[nH]2)cc1 8.06%
O=C1CC(Nc2ccc(N3CCOCC3)cc2)C(=O)N1c1ccccc1 (stereo not given) 21.4%
O=C1CC(Nc2ccccc2)C(=O)N1c1ccc(N2CCOCC2)cc1 (stereo not given) 6.8%
S=c1[nH]nc(C2CCCCC2)n1/N=C/c1ccc(Br)cc1 0.57%
CCOc1cc(CNCCO)cc(Br)c1OCc1cccs1 10.3%
CCN(CC)S(=O)(=O)c1ccc(NC(=O)c2cnccn2)cc1 19.6%
CCN(C(=O)CN1CCN(c2ccccc2)CC1)c1c(N)n(Cc2ccccc2)c(=O)[nH]c1=O 14.1%
CCN(C(=O)CN1CCN(c2ccc(OC)cc2)CC1)c1c(N)n(Cc2ccccc2)c(=O)[nH]c1=O 21.5%
Cc1ccc(C(=O)N/C(=C\c2ccc3c(c2)OCO3)C(=O)Nc2ccc(C(=O)O)cc2)cc1 1.87%
CCC1CCc2sc(C(=O)OCC(=O)N(CCOC)c3c(N)n(Cc4ccccc4)c(=O)[nH]c3=O)cc2C1 (stereo not given) 16.3%
COCCN(C(=O)COC(=O)c1cc2c(s1)CCCC2)c1c(N)n(Cc2ccccc2)c(=O)[nH]c1=O 4.52%
CCN1/C(=C2/SC(=S)N(NC(C)=O)C2=O)Sc2ccccc21 0.32%
Cc1ccc(-n2cc(CNCC3CC(=O)N(C4CC4)C3)c(-c3cccc(C)c3)n2)cc1 (stereo not given) 4.43%
CCOc1ccc(N=Cc2ccc3ccccc3c2)cc1 21.9%
O/N=C/c1ccc2ccccc2c1 70.8%
COc1ccc(S(=O)(=O)N(C)c2ccc(OC(=O)C(C)Oc3ccc(F)cc3)cc2)cc1 (stereo not given) 13%
N/C(=N\N=C\c1ccc2c(c1)OCO2)c1nonc1N 7.74%
Cc1cc(=O)oc2c(CN3CCCC3)c(O)ccc12 4.61%
Cc1cc(=O)oc2c(CN(CC(C)C)CC(C)C)c(O)ccc12 15.8%
COc1ccc(CCN2C(=NC(=O)CC(C)C)SC3CS(=O)(=O)CC32)cc1 (stereo not given) 0.43%
